# Records with an inconclusive call do not appear. Entries that show only a call come without a potency. A number with no mark means an inactive call. Calls of active or inactive are those of the source. The call rests on the fitted dose curve; in most records, active means well fitted inhibition curve with a large enough effect; inconclusive means small, poorly fitted or top-dose-only effect; inactive means no such curve, though single readings can be large or run the other way.
# Assay: qHTS assay for measurement of the activity of small molecule inhibitors on Zika virus induced Caspase-3 activity in human iPSC derived neural progenitor cells (hNPCs) (AID 1224857); further: nearly all actives have a fitted effect of over 65% in size
# Details: hNPCs ZIKV-induced caspase-3/7, Caspase-Glo luminescence, 6 h; series mostly up to 45.7 µM
# Excerpt: National Center for Advancing Translational Sciences [NCATS]
# Johns Hopkins University School of Medicine
# Increase in the Caspase-3 activity indicates an activation of apoptosis cell death pathway caused by Zika virus infection in certain types of neuronal cells including human neural progenitor cells (hNPCs), astrocytes, and astrocytoma cell line (SNB-19). This cell-based caspase-3 activity assay measures the increased caspase-3 activity in the human iPSC derived neural progenitor cells (hNPCs) after a 6-hour Zika virus infection with a luminescence readout. A decrease in the luminescence signal in this assay by small molecule treatment indicates an inhibitory effect of that small molecule on the Zika virus induced caspase-3 activity that may correlate with its effect on reduction of Zika virus caused cell death.
# The medium for hNPCs consists of DMEM/F12, N2 supplement (ThermoFisher, Cat.# 17502048), NEAA (ThermoFisher, Cat. # 11140050), 2 ug/ml heparin, 2 uM cyclopamine, and B27 (ThermoFisher, Cat. # 17504044). A Caspase-Glo 3/7 assay kit (catalog number G8092; Promega, Madison, WI) was used to detect caspase-3 activity induced by Zika virus infection in human cells. The reagent mixture was reconstituted as described in the protocol from the manufacturer. Polystyrene tissue culture treated and PDL coated white plates were obtained from Greiner Bio-One (Monroe, NC). Cells were seeded in 384- or 1536-well assay plates and cultured at 37 C with 5% CO2 for 16 to 20 hours. The typical cell seeding density in the 1536-well plate assay is 350 cells/well in 3 ul medium for hNPCs in tissue culture treated plates. Compounds were added to cells and incubated for one hour before addition of ZIKV solution to cells (2 FFU/cell). After incubation at 37 C with 5% CO2 for 6 hours, the reagent mixture of Caspase-Glo 3/7 assay kit was added to each well, followed by incubation at room temperature for 30 minutes. The luminescence intensity of the assay plates was measured using a ViewLux plate reader (PerkinElmer). Data were normalized by using the cell-containing wells without ZIKV as a negative control (0% induction of caspase 3/7 activity) and wells containing ZIKV infected cells (Caspase-3 activity induced) as a positive control (100% induction of caspase 3 activity). The percentage inhibitions of the increased Caspase-3 activity by small molecule inhibitors were then calculated.
Compound,Potency,"activity change, negative = inhibition"
COc1ccc(CCC(=O)c2c(O)cc(O[C@@H]3O[C@H](CO)[C@@H](O)[C@H](O)[C@@H]3O[C@@H]3O[C@@H](C)[C@H](O)[C@@H](O)[C@@H]3O)cc2O)cc1O,inactive,
CNC(=O)Nc1ccc(-c2nc(N3CC4CCC(C3)O4)c3cnn(C4CCC5(CC4)OCCO5)c3n2)cc1,inactive,
C[C@H](NC(=O)Cc1cc(F)cc(F)c1)C(=O)N[C@H](C(=O)OC(C)(C)C)c1ccccc1,inactive,
CCNC(=O)c1cc2c(-c3cc(OCCN4CCCC4)c(Cl)cc3Cl)nc(N)nc2s1,inactive,
CN1CCc2c(c3ccccc3n2Cc2ccc(C(=O)NO)cc2)C1,inactive,
CC[C@H]1OC(=O)[C@H](C)[C@@H](O[C@H]2C[C@@](C)(OC)[C@@H](O)[C@H](C)O2)[C@H](C)[C@@H](O[C@@H]2O[C@H](C)C[C@H](N(C)C)[C@@H]2O)[C@](C)(OC)C[C@@H](C)C(=O)[C@H](C)[C@@H](O)[C@]1(C)O,inactive,
C=C1C(=CC=C2CCC[C@]3(C)[C@@H]([C@H](C)CCCC(C)(C)O)CC[C@@H]23)C[C@@H](O)C[C@@H]1O,inactive,
C[C@](Cc1c[nH]c2ccccc12)(NC(=O)OC1C2CC3CC(C2)CC1C3)C(=O)NC[C@H](NC(=O)CCC(=O)O)c1ccccc1 (stereo not given in full),inactive,
c1cc(N[C@@H]2CCNC2)nc(-c2cnc3ccc(-c4cn[nH]c4)cn23)c1,inactive,
COC[C@H](NC(=O)c1cnc(C)s1)C(=O)N[C@@H](COC)C(=O)N[C@@H](Cc1ccccc1)C(=O)[C@@]1(C)CO1,inactive,
Cc1cn([C@@H]2O[C@H](CO)[C@@H](O)[C@H]2F)c(=O)[nH]c1=O,inactive,
NC(=O)Nc1sc(-c2ccc(F)cc2)cc1C(N)=O,inactive,
COc1ccc2cc([S+]([O-])Cc3ncc(C)c(OC)c3C)nc2c1,inactive,
CC1=C(C(=O)Nc2cc3cn[nH]c3cc2F)C(c2ccc(Cl)cc2F)N=C(c2ccnc(Cl)c2)N1 (stereo not given),inactive,
CC(C)(C)[C@H](NC(=O)c1ccc(N)c(Cl)c1)C(=O)N1CCC[C@@H]1C(=O)N[C@H](C#N)CC(=O)O,,12% [at 4.53 µM]
CC(C)c1cnn2c(NCc3ccccc3)cc(NCCCCCCN)nc12,inactive,
C[C@@H]1C(=O)O[C@H]2CC34[C@H]5C[C@@H](C(C)(C)C)C36[C@H](OC(=O)[C@@H]6O)O[C@@]4(C(=O)O5)[C@]21O (stereo not given in full),inactive,
O=C(CCCCCCC(=O)Nc1cccnc1)NO,inactive,
CC(C)N(CC[C@H](c1ccccc1)c1cc(CO)ccc1O)C(C)C,inactive,
FC(F)(F)c1ccc(Nc2nc3ccc(Oc4ccnc(-c5ncc(C(F)(F)F)[nH]5)c4)cc3[nH]2)cc1,inactive,

Compound,Potency,"activity change, negative = inhibition"
CN(C)c1ccc(C(=O)NCCCCCCC(=O)NO)cc1,inactive,
C[C@H](CCC(=O)O)[C@H]1CCC2C3C[C@H](O)[C@@H]4C[C@H](O)CC[C@]4(C)C3CC[C@@]21C (stereo not given in full),inactive,
C#CCC(Cc1cnc2nc(N)nc(N)c2n1)c1ccc(C(=O)N[C@@H](CCC(=O)O)C(=O)O)cc1 (stereo not given in full),inactive,
CCCCCCCCCCCCc1ccc(S(=O)(=O)Nc2nncs2)cc1,inactive,
C[C@H]1COc2c(N3CCN(C)CC3)c(F)cc3c(=O)c(C(=O)O)cn1c23,inactive,
CCCCC(=O)O[C@]1(C(=O)CO)[C@@H](C)C[C@H]2[C@@H]3CCC4=CC(=O)C=C[C@]4(C)[C@@]3(F)[C@@H](O)C[C@@]21C,inactive,
O=C1NC(=O)C(=Cc2ccc3nccc(-c4ccncc4)c3c2)S1,inactive,
CN[C@H](CC(C)C)C(=O)N[C@H]1C(=O)N[C@@H](CC(N)=O)C(=O)N[C@@H]2C(=O)N[C@H]3C(=O)N[C@H](C(=O)N[C@H](C(=O)O)c4cc(O)cc(O)c4-c4cc3ccc4O)[C@H](O)c3ccc(c(Cl)c3)Oc3cc2cc(c3O[C@@H]2O[C@H](CO)[C@@H](O)[C@H](O)[C@@H]2O[C@H]2C[C@](C)(N)[C@H](O)[C@H](C)O2)Oc2ccc(cc2Cl)[C@H]1O,inactive,
CN[C@@H]1C[C@H]2O[C@@](C)([C@H]1OC)n1c3ccccc3c3c4c(c5c6ccccc6n2c5c31)C(=O)N[C@H]4O,inactive,
C[C@H](NC(=O)C(C#N)=Cc1cccc(Br)n1)c1ccccc1,inactive,
C[C@@H](Oc1ccc2[nH]nc(C=Cc3cnn(CCO)c3)c2c1)c1c(Cl)cncc1Cl,inactive,
Cc1onc(-c2ccccc2)c1C(=O)N[C@@H]1C(=O)N2[C@@H](C(=O)O)C(C)(C)S[C@@H]12,inactive,
Oc1ccc([C@@H]2Oc3ccc(O)cc3[C@@H]3CCC[C@@H]32)cc1,inactive,
CCCCCCCCCCCC(CC1OC(=O)C1CCCCCC)OC(=O)C(CC(C)C)NC=O (stereo not given),inactive,
C=Cc1c(C)c2cc3nc(cc4[nH]c(cc5nc(cc1[nH]2)C(C)=C5CCC(=O)O)c(CCC(=O)OC)c4C)[C@@]1(C)C3=CC=C(C(=O)OC)[C@H]1C(=O)OC,inactive,
Cn1cc(CNCC2CCN(c3ncc(C(=O)NO)cn3)CC2)c2ccccc21,inactive,
Oc1ccc(-c2ccc(-c3cc(Nc4cccc(CNC5CC5)c4)n[nH]3)cc2)c(O)c1,inactive,
C#Cc1cccc(Nc2ncnc3cc(OCCOC)c(OCCO)cc23)c1,inactive,
Cn1cc(-c2cnn3c(N)c(Br)c([C@H]4CCCNC4)nc23)cn1,inactive,
O=C(NC1CC1)c1cccc(-c2ccc3c(NC(=O)C4CC4)n[nH]c3c2)c1,inactive,

# Reference: PubChem BioAssay (NCATS)
